# Data taken from the supplement of paper PMC12636033.
# ± gives the standard deviation of the averaged measurements. In all, about 33,000 sequences were measured (“E-score (rank enrichment, -0.5 to 0.5)”: median about -0.0043, highest 2% from about 0.24 on). Only a selection was taken, and the highest values are over-represented in it overall.
# System: 2Sp-muMax20 (muMax20 with two 2,6-bis(methyl)pyridine Cys staples)
# Test: PBM 8-mer E-score (E-score (rank enrichment, -0.5 to 0.5)); higher = stronger preferential binding
# Description: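 Protein binding microarray (universal PBM chip covering all 10-mers in fixed probe flanks) with chemically synthesized human Max(13-93) bHLH-LZ analogs (not full-length Max) bearing noncanonical residues (hArg, Tha, Aib, Nle at 65) and aromatic Cys staples. Read-out per 8-mer (and its reverse complement): E-score (rank-based enrichment, -0.5 to 0.5) and Z-score of median probe intensity.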
row,Sequence,PBM 8-mer E-score
1,AGCTTATC,0.0357 ± 0.093
2,CACGCGTC,0.2622 ± 0.0015
3,ACAATAAT,0.275 ± 0.043
4,AATAATTA,0.28 ± 0.019
5,AATAACAC,0.134 ± 0.04
6,GCAACGGC,-0.147 ± 0.018
7,GCACCCCA,0.128 ± 0.071
8,CCAAAGGA,-0.134 ± 0.0027
9,CGTATACG,0.279 ± 0.086
10,AGATTGGG,0.236 ± 0.005
11,GTGCCCAC,-0.0178 ± 0.036
12,GATACAAA,0.084 ± 0.0085
13,CCCGCACA,-0.141 ± 0.011
14,AATGTGGT,0.0284 ± 0.063
15,GTATGATA,0.342 ± 0.008
16,ACATGTTG,0.268 ± 0.089
17,ACTCCTAG,-0.146 ± 0.087
18,CGAGGCTC,-0.224 ± 0.035
19,AGCCCACC,-0.0175 ± 0.041
20,AGACACAC,0.158 ± 0.0089
21,AATATACT,0.0855 ± 0.0041
22,AGAGGGAG,0.112 ± 0.027
23,AAGGCCGG,-0.146 ± 0.023
24,AGTGCAAG,0.0261 ± 0.015
25,CTGGCGGC,-0.155 ± 0.055

row,Sequence,PBM 8-mer E-score
1,TCCCTCCA,-0.114 ± 0.086
2,AAATCAGG,0.041 ± 0.025
3,TAAGGGTA,0.115 ± 0.039
4,CAATGACA,0.128 ± 0.054
5,AGCTCAGA,-0.181 ± 0.0029
6,GCATTATA,0.186 ± 0.059
7,CCCACCCC,0.332 ± 0.046
8,ATGAGGGG,0.24 ± 0.05
9,GCGCGCGC,0.361 ± 0.053
10,GAGAGCAA,-0.127 ± 0.12
11,TCATCTAA,0.00256 ± 0.03
12,GCTGAGAA,-0.111 ± 0.028
13,GACTACTA,0.12 ± 0.12
14,ACCCCTCA,0.158 ± 0.055
15,ACCTGTGC,-0.0312 ± 0.029
16,CCCGCCCA,0.396 ± 0.012
17,GCAAATAC,0.0657 ± 0.013
18,CATGGGCC,-0.227 ± 0.033
19,GAGACAAC,0.00299 ± 0.013
20,CATGCATG,0.382 ± 0.024
21,GTAAATAA,0.157 ± 0.059
22,ACATCGAG,0.0846 ± 0.046
23,CTCCTCTA,-0.151 ± 0.013
24,CCCCCAAC,-0.253 ± 0.01
25,ACGCGCGT,0.397 ± 0.0075

row,Sequence,PBM 8-mer E-score
1,ATCACATA,0.187 ± 0.0085
2,GTGCATCA,0.0111 ± 0.045
3,CCCCTTCA,0.248 ± 0.1
4,AATCATGA,0.124 ± 0.13
5,CATGATTC,0.0562 ± 0.0054
6,ACATAGGA,0.102 ± 0.044
7,ATTCTCAA,0.123 ± 0.02
8,AACGTGGA,0.0553 ± 0.0092
9,CGGCCTTC,-0.124 ± 0.097
10,CATGCAAG,0.103 ± 0.05
11,ACATTCAG,0.0112 ± 0.042
12,ATTGGGGC,0.253 ± 0.019
13,AGCATGAG,0.121 ± 0.064
14,ACAGGACC,-0.187 ± 0.045
15,GAATATAA,0.215 ± 0.056
16,AACGCGTG,0.13 ± 0.022
17,AATCACAA,0.144 ± 0.036
18,CAATAGAA,0.0449 ± 0.032
19,ACGTGCAC,0.273 ± 0.051
20,GTGCGTTA,0.00978 ± 0.021
21,GACGTGAA,-0.25 ± 0.025
22,ACTTTATC,-0.0354 ± 0.037
23,CCTATCCC,0.0952 ± 0.097
24,ACGTGTGG,0.156 ± 0.026
25,CAATAGTC,-0.0201 ± 0.017

row,Sequence,PBM 8-mer E-score
1,CAAAGGGA,-0.103 ± 0.053
2,ATACAAGA,0.0902 ± 0.1
3,CCTGTATA,0.0769 ± 0.072
4,AAGCATGG,0.221 ± 0.0031
5,CAATAATG,0.0692 ± 0.049
6,ATAACCAC,0.243 ± 0.014
7,AATAGTGA,-0.033 ± 0.029
8,CCATGTAC,-0.0575 ± 0.098
9,AACCCACG,0.17 ± 0.037
10,CTAATTAG,-0.0106 ± 0.077
11,ATAGCATC,0.118 ± 0.015
12,ATTGTATC,0.254 ± 0.043
13,AATCACGA,-0.0412 ± 0.011
14,CTACATAA,0.122 ± 0.021
15,CCACACAC,0.0649 ± 0.082
16,CCACGTGG,0.455 ± 0.021
17,GGGTAAAA,0.146 ± 0.043
18,ATTATAAG,0.28 ± 0.0046
19,CCTTCTCC,-0.1487 ± 0.00034
20,CTGGATCA,-0.158 ± 0.033
21,ACCAGCAG,-0.0797 ± 0.013
22,CCCCATAA,0.254 ± 0.037
23,AAGCATGA,0.0552 ± 0.075
24,AGCCGTTA,-0.114 ± 0.018
25,CACGCGCG,0.261 ± 0.051

row,Sequence,PBM 8-mer E-score
1,CGCACGCC,-0.0203 ± 0.1
2,AATGTGAA,0.154 ± 0.12
3,GCCAGAAA,0.0632 ± 0.035
4,AAACAATG,0.121 ± 0.021
5,GAGTGCGC,-0.0296 ± 0.0031
6,CATGTGGG,0.329 ± 0.026
7,AGCACGCG,0.289 ± 0.0067
8,AAATTATA,0.301 ± 0.063
9,AATTCCCC,0.123 ± 0.015
10,CACGGACA,-0.212 ± 0.011
11,GATTAATA,0.274 ± 0.062
12,CATGCATA,0.207 ± 0.0092
13,ATATTTAC,0.159 ± 0.032
14,ACCAAGAC,-0.0903 ± 0.027
15,ATATAACA,0.184 ± 0.057
16,CATCCAAC,0.124 ± 0.056
17,ACATTCGG,-0.0311 ± 0.13
18,AGTATATG,0.125 ± 0.12
19,CTTATAAC,0.0403 ± 0.076
20,CGTGCACA,0.102 ± 0.071
21,CTTGTTTA,-0.0208 ± 0.029
22,TCGTACAA,0.1 ± 0.042
23,CGCGGGGA,0.00762 ± 0.0032
24,CACACCCG,-0.15 ± 0.012
25,CATGTACA,0.143 ± 0.1

row,Sequence,PBM 8-mer E-score
1,GCCAGTAA,-0.116 ± 0.011
2,ATCAAGCA,-0.065 ± 0.053
3,CCCCTTCC,-0.00527 ± 0.1
4,AATATATG,0.303 ± 0.0091
5,CCTAATTA,0.0904 ± 0.21
6,GTACGTAA,0.101 ± 0.075
7,CAATTATA,0.176 ± 0.028
8,AGGGTGGA,-0.0107 ± 0.009
9,CCCCACAG,-0.0544 ± 0.039
10,TACTATAA,0.261 ± 0.011
11,TGTATACA,0.315 ± 0.067
12,CATATATA,0.277 ± 0.012
13,GAATAAAA,0.0399 ± 0.044
14,ATATTGTC,0.121 ± 0.03
15,AATTATTG,0.196 ± 0.015
16,ATTCAGAC,-0.0466 ± 0.061
17,CTACAGTA,0.136 ± 0.017
18,AGAGTCAA,-0.0327 ± 0.08
19,AAAAAGGC,0.00635 ± 0.045
20,CACATGTG,0.4178 ± 0.00081
21,ACCCCACG,0.0387 ± 0.033
22,TATGTGAA,0.308 ± 0.017
23,GGAGCAAA,0.0658 ± 0.024
24,AATGACAA,0.179 ± 0.025
25,CTACAAGC,-0.0442 ± 0.059

row,Sequence,PBM 8-mer E-score
1,ACCGCCCG,-0.242 ± 0.065
2,AGTCACGA,-0.0662 ± 0.009
3,GACGTGAC,0.0337 ± 0.019
4,CATGCTGA,0.235 ± 0.031
5,CGCATGCC,0.189 ± 0.053
6,ATCGAAGG,-0.0475 ± 0.11
7,AGACCCCC,-0.388 ± 0.063
8,AAATAGGG,0.208 ± 0.0056
9,ATTAATAG,0.197 ± 0.079
10,AAGCACTA,0.0985 ± 0.0016
11,CTTAACAC,0.164 ± 0.016
12,AGGAGGGA,0.000855 ± 0.036
13,TCCCCAAA,0.256 ± 0.079
14,GCTGTTCA,0.0277 ± 0.084
15,ACCACGTG,0.436 ± 0.012
16,ATTAATGC,0.14 ± 0.0056
17,GCCCTCCA,-0.00293 ± 0.051
18,AACATGTG,0.36 ± 0.026
19,GCATCATA,0.169 ± 0.0065
20,CTAAGTTA,0.0843 ± 0.017
21,ACACGTAC,-0.0036 ± 0.092
22,GGCGAGAC,-0.0185 ± 0.036
23,GACCGACA,-0.18 ± 0.052
